Assay outcomes deposited in PubChem BioAssay by National Center for Advancing Translational Sciences (NCATS).
Sampled rows, rich in hits. Any-hit rate of the full collection: about 4.7%.
D1 antag – Antagonist of Human D 1 Dopamine Receptor: qHTS | D(1A) dopamine receptor (Homo sapiens), P21728 | HEK293 TREx D1 cells, calcium flux, dopamine EC80; stronger effect = lower value | activity change, negative = inhibition, % at 10 µM | actives 3.2% (n = 360,000) | AID 504652, 2011; in the data active = activity change below about -30%; also: % is scaled to controls: 0 for no effect and ±100 for the full control effect
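After overnight tetracycline induction at 30 C, force-coupled D1 HEK293 cells took up a no-wash calcium dye at room temperature. Compounds were added and monitored 180 s, and the response to EC80 dopamine was then recorded.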
TRHR PAM – qHTS for Small Molecule Agonists and Allosteric Enhancers of Human TRH Receptor: Primary Screen for Enhancers; Thyrotropin-releasing hormone receptor (Homo sapiens), P34981; TRHR cells, fluo-8 calcium fluorescence, EC20 TRH enhancement; enhancement, % at 2 µM; actives 0.66% (n = 360,000); in the data active = enhancement above about 30%; also: 0% is about no effect
Target sequence (P34981 whole entry, looked up): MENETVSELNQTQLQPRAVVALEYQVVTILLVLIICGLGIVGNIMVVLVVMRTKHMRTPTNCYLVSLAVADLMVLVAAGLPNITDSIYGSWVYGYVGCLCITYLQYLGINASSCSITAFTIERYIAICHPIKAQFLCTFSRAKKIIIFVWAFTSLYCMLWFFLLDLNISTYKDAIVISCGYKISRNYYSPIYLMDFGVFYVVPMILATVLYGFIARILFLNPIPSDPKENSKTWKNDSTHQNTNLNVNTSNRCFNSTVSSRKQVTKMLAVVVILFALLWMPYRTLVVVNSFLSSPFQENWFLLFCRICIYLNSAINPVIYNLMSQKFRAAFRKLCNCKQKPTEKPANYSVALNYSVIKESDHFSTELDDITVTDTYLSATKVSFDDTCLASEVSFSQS
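Enhancer read-out: after compound pinning and an initial kinetic agonist-mode read, an EC20 of TRH (10 nM final) was injected and fluo-8 calcium signal (Ex 480/Em 530) followed at 1 s/cycle for 100 cycles in TRHR-expressing cells.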
D1 potentiator – Potentiators of Human D1 Dopamine Receptor: qHTS; actives 0.036% (n = 360,000); D(1A) dopamine receptor (Homo sapiens), P21728; potentiation, % at 10 µM; AID 504651, 2011; HEK293 TREx D1 cells, calcium flux, dopamine EC20 potentiation; in the data active = potentiation above about 30%; also: 0% is about no effect
D1 agonist – Allosteric Agonists of the Human D1 Dopamine Receptor: qHTS | D(1A) dopamine receptor (Homo sapiens), P21728 | HEK293 T-REx D1 cells, calcium flux, agonist mode | activation, % at 2 µM | actives 1% (n = 360,000) | AID 504660, 2011; also: 0% is about no effect
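Agonism was scored from calcium flux recorded over 180 s (1 read/s) after pintool compound addition, following a 10-cycle baseline. Cells were inducible force-coupled HEK293 TREx D1, plated overnight at 30 C and loaded with no-wash calcium dye.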
TRHR ag – qHTS for Small Molecule Agonists and Allosteric Enhancers of Human TRH Receptor: Primary Screen for Agonists | actives 0.18% (n = 360,000) | AID 493084, 2011 | TRHR cells, calcium flux fluo-8, FDSS agonist mode | activation, % at 2 µM; also: 0% is about no effect
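TRHR-expressing cells, plated overnight in medium with 10% serum, were loaded with fluo-8 calcium dye at room temperature. After a 10 s baseline, library compound was pin-added and calcium release was recorded kinetically (ex 480/em 530) as agonist response.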
* hit, by the source's call. Rule as the data show it, unless noted: active = activation above about 30%; inactive = the rest.

Results for O=C(c1ccc(N2CCCC2=O)cc1)N1CCN(c2ccccc2Cl)CC1 ?
D1 antag: -49*; TRHR PAM: 4; D1 potentiator: -11; D1 agonist: 1; TRHR ag: 0

What do the screens show for `CCCCc1ccc(NC(=O)c2cc(-c3ccc(C)c(F)c3)on2)cc1`?
D1 antag: -5; TRHR PAM: 13; D1 potentiator: -2; D1 agonist: 3; TRHR ag: 0

How did CC(C)c1c(C(=O)N/N=C/c2ccoc2)nnn1-c1nonc1N do in these assays?
D1 antag: 5; TRHR PAM: 9; D1 potentiator: 6; D1 agonist: 16; TRHR ag: 0

What do the screens show for `COc1ccc(NC(=S)N(Cc2ccccn2)Cc2ccccc2Cl)cc1`?
D1 antag: 5; TRHR PAM: -3; D1 potentiator: 1; D1 agonist: -1; TRHR ag: 0

Results for O=C(COc1ccc(Br)cc1)N1CCCCCC1 ?
D1 antag: -8; TRHR PAM: -1; D1 potentiator: -3; D1 agonist: 0; TRHR ag: 0

Results for Cc1nc(-c2ccccc2)sc1-c1ccc(SCC(=O)Nc2ccccc2)nn1 ?
D1 antag: -2; TRHR PAM: 2; D1 potentiator: -5; D1 agonist: 0; TRHR ag: 1

How did CC(C)NC(=S)Nc1ccc(Oc2ccccc2)cc1 do in these assays?
D1 antag: -29; TRHR PAM: 4; D1 potentiator: -10; D1 agonist: 30*; TRHR ag: 0

How did Cc1n[nH]c(=O)c2c1nnn2Cc1ccccc1Cl do in these assays?
D1 antag: -51*; TRHR PAM: -25; D1 potentiator: -7; D1 agonist: 0; TRHR ag: 0

What do the screens show for `N#Cc1sc2nc(-c3cccs3)cc(-c3ccc(Cl)cc3)c2c1N`?
D1 antag: -32*; TRHR PAM: 1; D1 potentiator: -8; D1 agonist: 5; TRHR ag: 2

Results for C/C(=N\NC(=O)C1CC1(c1ccccc1)c1ccccc1)c1cccc([N+](=O)[O-])c1 (configuration not stated) ?
D1 antag: -77*; TRHR PAM: -1; D1 potentiator: -5; D1 agonist: 1; TRHR ag: 1

How did COc1ccc(N(C)C(=O)c2nn(-c3ccc(C)cc3)c(=O)n(C)c2=O)c(OC)c1 do in these assays?
D1 antag: 3; TRHR PAM: 3; D1 potentiator: 3; D1 agonist: 0; TRHR ag: 0

Results for C=C[C@@](C)(O)CC[C@@H]1[C@@]2(C)CCCC(C)(C)[C@@H]2CC[C@@]1(C)O ?
D1 antag: -1; TRHR PAM: -6; D1 potentiator: 9; D1 agonist: 49*; TRHR ag: -1

Results for Cc1ccc(C)c2c1c1ccccc1n2C ?
D1 antag: 12; TRHR PAM: 31*; D1 potentiator: -4; D1 agonist: 0; TRHR ag: 0

How did CN1CCN(C2(CNC(=O)c3ccc([N+](=O)[O-])cc3)CCCCC2)CC1 do in these assays?
D1 antag: -21; TRHR PAM: 6; D1 potentiator: -2; D1 agonist: 16; TRHR ag: -2

How did CN(Cc1ccccc1)S(=O)(=O)c1cc(Br)cc2c1N(C(=O)C1CC1)CC2 do in these assays?
D1 antag: -6; TRHR PAM: -4; D1 potentiator: -1; D1 agonist: 4; TRHR ag: 0

How did CN(Cc1ccc(F)cc1)S(=O)(=O)c1nnc(NC(=O)c2ccc(F)cc2)s1 do in these assays?
D1 antag: -19; TRHR PAM: -5; D1 potentiator: -1; D1 agonist: 21; TRHR ag: 1

How did COc1ccccc1C(=O)Nc1ccc(C(=O)N2CCCCC2)cc1 do in these assays?
D1 antag: -21; TRHR PAM: -3; D1 potentiator: -1; D1 agonist: 5; TRHR ag: 0

What do the screens show for `C=CCOC(=O)C1=C(C)NC(SCC(N)=O)=C(C#N)C1c1cccs1` (configuration not stated)?
D1 antag: -45*; TRHR PAM: 0; D1 potentiator: -4; D1 agonist: -1; TRHR ag: 0

What do the screens show for `CCOc1ccc(CNc2ccc(N3CCOCC3)c(C(=O)O)c2)cc1`?
D1 antag: -56*; TRHR PAM: -3; D1 potentiator: -11; D1 agonist: 4; TRHR ag: 0

How did Cc1ccc(-c2nnc(Nc3cccc(Br)c3)c3ccccc23)cc1S(=O)(=O)N1CCCCC1 do in these assays?
D1 antag: 8; TRHR PAM: 2; D1 potentiator: -1; D1 agonist: 3; TRHR ag: 1

How did Cc1ccc2cc(CN(Cc3cccs3)Cc3nnnn3C(C)(C)C)c3nnnn3c2c1 do in these assays?
D1 antag: -5; TRHR PAM: 32*; D1 potentiator: -6; D1 agonist: 3; TRHR ag: 0

Results for O=C(COC(=O)c1cc2c(s1)CCCC2)Nc1ccc(Cl)cn1 ?
D1 antag: 5; TRHR PAM: -2; D1 potentiator: -5; D1 agonist: 3; TRHR ag: -1

Results for Cc1ccc(S(=O)(=O)N2CCCC2)cc1C(=O)Nc1ccc(-n2cnnn2)cc1 ?
D1 antag: -31*; TRHR PAM: -1; D1 potentiator: -10; D1 agonist: 5; TRHR ag: 0

What do the screens show for `C/C(=N\NC(=O)CSCc1ccc([N+](=O)[O-])cc1)c1ccccc1O`?
D1 antag: -87*; TRHR PAM: -4; D1 potentiator: -12; D1 agonist: 4; TRHR ag: 0

What do the screens show for `COc1ccc(CCC(=O)Nc2c(C)n(C)n(-c3ccccc3)c2=O)cc1`?
D1 antag: -38*; TRHR PAM: -11; D1 potentiator: -8; D1 agonist: 2; TRHR ag: 2

Results for COc1cc(/C=N/NC(=O)CC2(C)OCCCO2)ccc1OCc1ccc(Cl)cc1Cl ?
D1 antag: 0; TRHR PAM: 1; D1 potentiator: -2; D1 agonist: 10; TRHR ag: 1

Results for CN(C)c1cccc(/C=C(\C#N)c2ccccc2)c1 ?
D1 antag: -32*; TRHR PAM: 17; D1 potentiator: 0; D1 agonist: -1; TRHR ag: -1

Results for Cc1ccccc1-c1nn2c(=O)cc(CN3CCN(S(=O)(=O)c4ccc(Cl)cc4)CC3)nc2s1 ?
D1 antag: -30*; TRHR PAM: -1; D1 potentiator: -6; D1 agonist: -1; TRHR ag: 0
